We go through three molecules from PubChem BioAssay.

A short description of assay [1]: signal quenchers or enhancers, Cy5 substrate/SSB – biochemical, NIH Clinical Collection, E. coli SSB, artefact control for HCV NS3 helicase inhibitor project (AID 743268). Conditions: Cy5-oligo bound E. coli SSB, fluorescence interference.
Assay [2] deals with Hepatitis C virus NS3 helicase. Put plainly: blockers of NS3h binding to DNA – biochemical, fluorescence polarization, NIH Clinical Collection, primary screen (AID 743270). Conditions: NS3 helicase binding to Cy5-dT15 DNA, stronger effect = higher value, concentration not given here.
The target in assay [3] is Single-stranded DNA-binding protein (Escherichia coli (strain K12)) (UniProt P0AGE0). Put plainly: SSB-ssDNA binding inhibitors – biochemical, fluorescence polarization, NIH Clinical Collection, counter-screen for HCV NS3 helicase inhibitor project (AID 743271; in the data active = inhibition above about 28%). Conditions: E. coli SSB-DNA binding, stronger effect = higher value, concentration not given here. For orientation: Polarisation of emitted light reports the rotation of a fluorescent probe.

The nature of assay [4]: compounds distorting NS3 helicase fluorescence signal – biochemical, NIH Clinical Collection, artefact control for HCV NS3 helicase inhibitor project (AID 743272).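 Also: HCV NS3 helicase with a Cy5 labelled single stranded DNA probe.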 Conditions: fluorescence interference counterscreen, HCV NS3 helicase assay; stronger effect = lower value.
Assay [5] is described as follows: Wnt pathway potentiators raising nuclear beta-catenin – imaging, WNT3A-conditioned medium, mouse C2C12, NPC library, primary screen (AID 1117326; in the data active = nuclear beta-catenin stimulation mostly above about 4.2%, no sharp cut-off; inactive = mostly below about 10%). Conditions: stronger effect = higher value.
Assay [6] in a line: stimulators of insulin release from INS-1E, primary screen, cell-based, 5 mM glucose, NPC library (AID 1117329;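 active = compound raises insulin release from rat beta cells at 5 mM glucose, no numeric limit stated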). The conditions noted are these: rat INS-1E insulin secretion, at 10 µM, stronger effect = higher value.
The nature of assay [7]: growth inhibition of GSK3B-pretreated HCT116 cells – cell-based, CellTiter-Glo, 0.2 to 20 µM (AID 1117336;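 active = compounds lowering colon cancer cell viability after pretreatment blocking the GSK3B kinase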). Conditions: HCT116 viability after GSK3B inhibitor, at 20 µM, stronger effect = higher value. (In general: Cellular ATP, detected with luciferase, serves as a proxy for viable cell number.)
Assay [8] is described as follows: inhibition of endothelial tube formation, primary screen, imaging, VEGF stimulated, CD31 staining, tube area, NPC library (AID 1117340;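 active = compound that reduces growth-factor-driven endothelial tube area in a mixed cell culture, no cutoff stated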). Conditions: VEGF-stimulated ADSC/ECFC co-culture, at 10 µM, stronger effect = higher value.
A short description of assay [9]: GLP1 release stimulators, primary, NCI-H716, NPC library (AID 1117341;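 active = compound raises GLP1 secretion from the human gut endocrine cells, with no numeric limit stated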). The conditions noted are these: NCI-H716 cells, at 10 µM, stronger effect = higher value.
Assay [10] can be described thus: HCT116 colon cancer cell growth inhibition, primary screen, CellTiter-Glo luminescence, NPC library (AID 1117342;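 active = compounds that lower survival of HCT116 colon cancer cells in the luminescence readout, no numeric limit stated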). The conditions noted are these: at 20 µM (top of the series).
The nature of assay [11]: reduced SW480 viability measured with CellTiter-Glo, NPC library, primary (AID 1117343;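 active = compounds that lower viability of the colon cancer cells in the luminescence readout, with no numeric limit stated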). Conditions: CellTiter-Glo luminescence; at 20 µM (top of the series).
Assay [12] is described as follows: NPC library primary testing for decreased DLD-1 cell viability via CellTiter-Glo (AID 1117346;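 active = compounds that lower survival of DLD-1 colon cancer cells in the luminescence readout, no cutoff given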). Conditions: DLD-1 viability, CellTiter-Glo luminescence; at 20 µM (top of the series).
Assay [13] has as its target 6-phosphogluconate dehydrogenase, decarboxylating (Homo sapiens) (UniProt P52209). In words: inhibition of human phosphogluconate dehydrogenase – biochemical, recombinant enzyme, NADPH absorbance, primary screen (AID 1159550;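 active = at least 20% inhibition of 6-phosphogluconate dehydrogenase activity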). The conditions noted are these: recombinant 6PGD, NADPH absorbance 341 nm; at 10 µM; stronger effect = higher value.
Assay [14] is described as follows: EMT-state selective cytotoxicity in co-culture – imaging, PC-3E GFP, TEM4-18 mCherry, primary screen (AID 1345086;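 active = compounds killing one labelled cell type while sparing the other, by normalised counts and ratio limits, not self-fluorescent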;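 as to all read-outs here: cells exposed to compound for 72 h before imaging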;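 as to red/green cell ratio (normalised): normalised mesenchymal count divided by normalised epithelial count so high means epithelial killing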). Conditions: PC-3E GFP / TEM4-18 mCherry co-culture, imaging cell counts, at 1 µM; for red/green cell ratio (normalised): actives lie on both sides, counts scaled to control wells, 1 = unselective.
The nature of assay [15]: MELAS cybrid and Rieske KO viability enhancers – cell-based, MELAS cybrids, Rieske KO mouse fibroblasts, CellTiter-Glo, primary screen (AID 1508586;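 active = mean z-score across replicates of 1.96 or higher in either the MELAS or the Rieske mutant cell line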;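 also: z relative to plate mean and SD of compound and empty wells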). Conditions: low glucose.
In assay [16] the target is NAD(+) hydrolase SARM1 (Homo sapiens) (UniProt Q6SZW1). Put plainly: blocking NAD cleavage by SARM1 SAM-TIR – cell lysate, NAD-Glo luminescence (AID 1508614;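 active = compound whose remaining NAD level is above about 45 nM, limit read from the data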;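 also: higher remaining NAD means stronger inhibition of SARM1 NADase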). Conditions: SAM-TIR HEK293T lysate NADase, at 1 µM, stronger effect = higher value.
Sequence of NAD(+) hydrolase SARM1 (Homo sapiens) (Q6SZW1 whole entry, looked up, the tested form may be a part): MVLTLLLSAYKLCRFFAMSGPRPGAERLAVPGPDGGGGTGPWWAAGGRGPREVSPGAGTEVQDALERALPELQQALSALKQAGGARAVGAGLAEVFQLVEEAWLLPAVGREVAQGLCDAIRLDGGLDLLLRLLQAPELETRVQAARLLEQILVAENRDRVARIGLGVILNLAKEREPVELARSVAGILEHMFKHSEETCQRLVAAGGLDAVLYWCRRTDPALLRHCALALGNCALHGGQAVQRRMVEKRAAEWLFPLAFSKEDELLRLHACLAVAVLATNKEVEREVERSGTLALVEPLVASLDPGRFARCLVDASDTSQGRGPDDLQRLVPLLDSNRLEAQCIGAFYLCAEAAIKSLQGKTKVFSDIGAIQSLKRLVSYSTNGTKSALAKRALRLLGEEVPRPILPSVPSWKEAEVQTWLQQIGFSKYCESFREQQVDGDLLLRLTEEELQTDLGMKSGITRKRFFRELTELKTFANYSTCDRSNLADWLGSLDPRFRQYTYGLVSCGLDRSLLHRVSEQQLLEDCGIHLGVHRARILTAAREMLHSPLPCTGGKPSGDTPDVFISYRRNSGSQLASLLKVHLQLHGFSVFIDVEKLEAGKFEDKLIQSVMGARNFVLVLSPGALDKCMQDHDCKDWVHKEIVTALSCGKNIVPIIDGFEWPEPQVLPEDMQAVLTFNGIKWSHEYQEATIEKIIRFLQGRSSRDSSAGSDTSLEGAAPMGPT
For assay [17], the target named is Mitogen-activated protein kinase 7 (Homo sapiens) (UniProt Q13164). Put plainly: Gal4-ERK5 driven luciferase induction – cell-based, HTS, primary screen (AID 1508626;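 active = luciferase signal above three times the same-plate solvent-only control wells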;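 also: luciferase driven by Gal4-ERK5 fusion binding five Gal4 sites before minimal TATA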). The conditions noted are these: HeLa Gal4-ERK5 transactivation, 18 h, at 5 µM, stronger effect = higher value.
Sequence of Mitogen-activated protein kinase 7 (Homo sapiens) (Q13164 whole entry, looked up, the tested form may be a part): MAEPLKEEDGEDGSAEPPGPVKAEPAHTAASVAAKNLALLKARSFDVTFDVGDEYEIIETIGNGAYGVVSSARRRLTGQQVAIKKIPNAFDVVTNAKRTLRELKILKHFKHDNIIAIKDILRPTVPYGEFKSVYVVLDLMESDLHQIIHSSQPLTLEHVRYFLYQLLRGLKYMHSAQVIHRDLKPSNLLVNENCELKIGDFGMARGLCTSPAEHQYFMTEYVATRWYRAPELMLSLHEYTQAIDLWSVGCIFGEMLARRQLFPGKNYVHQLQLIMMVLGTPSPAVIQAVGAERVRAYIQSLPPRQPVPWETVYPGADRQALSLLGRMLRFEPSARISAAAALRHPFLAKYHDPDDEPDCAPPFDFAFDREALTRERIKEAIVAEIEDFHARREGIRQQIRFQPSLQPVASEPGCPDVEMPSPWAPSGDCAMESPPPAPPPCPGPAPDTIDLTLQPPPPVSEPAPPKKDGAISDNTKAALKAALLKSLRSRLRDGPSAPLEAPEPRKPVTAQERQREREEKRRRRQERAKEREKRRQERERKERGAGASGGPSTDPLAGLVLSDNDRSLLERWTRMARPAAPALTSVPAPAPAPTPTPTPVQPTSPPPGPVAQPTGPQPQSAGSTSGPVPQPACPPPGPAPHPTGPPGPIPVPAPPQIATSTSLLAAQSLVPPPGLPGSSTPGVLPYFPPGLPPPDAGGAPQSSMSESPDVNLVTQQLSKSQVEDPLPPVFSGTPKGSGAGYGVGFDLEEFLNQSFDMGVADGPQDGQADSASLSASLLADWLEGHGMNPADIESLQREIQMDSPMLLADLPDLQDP
The test system of the next assay is F380Y. Put plainly: BK channel mutant inhibitors and activators – cell-based, U2OS BacMam, thallium flux, beta subunits, selectivity assay, profiling panel (AID 1259406;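 active = thallium flux through the channel raised or lowered by more than 3 SD from vehicle-only wells, actives on both sides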;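 also: initial slope of Thallos dye fluorescence rise after thallium is added; log ratio against the mean of 0.3% DMSO vehicle wells on the same plate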). The conditions noted are these: U2OS BacMam BK variants, at 30 µM.
Assay [18] can be described thus: viability loss with induced miR-34 in A549 – imaging, A549 dox-inducible miR-34, nuclei and caspase counts, primary screen (AID 1347080). The conditions noted are these: A549 miR-34 inducible, Hoechst nuclei count, 48 h; measured here: total cells without miR-34 induction.
Setting [19] is: measured here: epithelial PC-3E GFP cell survival.
[20] abbreviates: measured here: mesenchymal TEM4-18 mCherry cell survival.
[21] abbreviates: MELAS cybrid survival, CellTiter-Glo 48 h, stronger effect = higher value.
Setting [22] is: Rieske KO mouse fibroblast survival, CellTiter-Glo 72 h.

Where “and” joins values, the source holds several entries; their conditions need not be identical. Identical values can stand only once. Calls of active or inactive are those of the source. Unless noted, no rule for the calls is given here.

Sequence of 6-phosphogluconate dehydrogenase, decarboxylating (Homo sapiens) (P52209 whole entry, looked up): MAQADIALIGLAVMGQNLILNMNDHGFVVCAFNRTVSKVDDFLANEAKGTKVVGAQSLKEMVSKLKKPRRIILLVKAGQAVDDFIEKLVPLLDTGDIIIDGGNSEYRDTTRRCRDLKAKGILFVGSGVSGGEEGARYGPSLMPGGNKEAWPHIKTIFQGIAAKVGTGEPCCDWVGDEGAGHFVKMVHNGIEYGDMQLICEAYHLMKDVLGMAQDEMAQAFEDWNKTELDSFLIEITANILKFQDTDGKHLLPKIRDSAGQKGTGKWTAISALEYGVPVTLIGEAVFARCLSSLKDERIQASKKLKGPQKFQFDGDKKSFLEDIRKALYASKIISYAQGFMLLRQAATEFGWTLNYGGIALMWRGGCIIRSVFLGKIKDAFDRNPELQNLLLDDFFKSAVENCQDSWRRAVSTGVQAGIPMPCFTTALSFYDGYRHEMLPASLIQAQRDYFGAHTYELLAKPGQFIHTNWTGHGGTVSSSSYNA

One may read the inhibition as the relative decrease from the control value, in per cent. For `CC(=O)CCCCn1c(=O)c2c(ncn2C)n(C)c1=O`, the fluorescence ratio in assay [1] is 1.01 (inactive); in [4], 1 (inactive). The figures for the inhibition in assay [2], in assay [3] and in assay [13] were -5.15% (inactive), -2.41% (inactive) and 4.74% (inactive), respectively. Also, the nuclear beta-catenin stimulation is 0.1% (inactive) in [5] (at 10 µM) and -0.8% in assay [5] (stimulation, at 2 µM). In assay [6], the insulin secretion stimulation is -1.6% (inactive). The viability decrease in assay [7] is 2.8% (inactive). Besides, in [8], the tube area decrease is -8.3% (inactive). Besides, the GLP1 secretion stimulation in assay [9] is 1.9% (inactive). Besides, the inhibition of viability in assay [10] is -8.4% (inactive). Further, the viability decrease (inhibition) was 52.4% (active) in assay [11] and 10.8% (inactive) in assay [12]. Further, the red/green cell ratio (normalised) in assay [14] is 1.09 (inactive). Moreover, the normalised cell number worked out at 1.25 in assay [14] (setting [19]) and 1.37 in [14] (setting [20]). The z-score in assay [15] (setting [21]) is 0.897 (inactive) and 0.351 (inactive); in [15] (setting [22]), 0.0131 and -0.0411. Further, in [16], the remaining NAD was 10 nM (inactive). Also, the luciferase signal in [17] was 88 AU (inactive). Also, in the assay on F380Y, the log fold change Tl+ flux was 0.00269 (inactive).
For the molecule `CC(C)(C)NCC(O)c1cc(O)cc(O)c1` (configuration not stated), the fluorescence ratio in assay [1] is 1.05 (inactive); in assay [4], 1.04 (inactive). Besides, the inhibition in assay [2] is -2.27% (inactive); in assay [3], -3.53% (inactive); in assay [13], -13.6% (inactive). Further, the nuclear beta-catenin stimulation in assay [5] (at 10 µM) was 1.5% (inactive); in assay [5] (stimulation, at 2 µM) it was 3.1%. Besides, the insulin secretion stimulation in [6] is -1% (inactive). Also, in assay [7], the viability decrease was -25.1% (inactive). The tube area decrease in assay [8] is -9.7% (inactive). For the same molecule, the GLP1 secretion stimulation in [9] is 1.4% (inactive). The inhibition of viability in assay [10] is 3.9% (inactive). Also, the viability decrease (inhibition) was 20.2% (inactive) in assay [11] and -3.5% (inactive) in [12]. The red/green cell ratio (normalised) in assay [14] was 1.28 (inactive). Besides, the values for the normalised cell number in assay [14] (setting [19]) and in assay [14] (setting [20]) were 0.91 and 1.16, respectively. Besides, in assay [18], the cell count is 10100 and 11300 and 12600. The z-score in assay [15] (setting [21]) is -0.672 (inactive); in assay [15] (setting [22]), -0.203. The remaining NAD in assay [16] is 10 nM (inactive). For the same molecule, the luciferase signal in assay [17] was 108 AU (inactive). In the assay on F380Y, the log fold change Tl+ flux was 0.00388 (inactive).
For the molecule `CC(C)[N+](C)(CCOC(=O)C1c2ccccc2Oc2ccccc21)C(C)C`, the fluorescence ratio in assay [1] is 1.03 (inactive); in [4] it was 0.96 (inactive). The inhibition is -1.36% (inactive) in assay [2], 0.29% (inactive) in assay [3] and 6.27% (inactive) in assay [13]. Moreover, the nuclear beta-catenin stimulation in assay [5] (at 10 µM) is 1.3% (inactive); in assay [5] (stimulation, at 2 µM), 3.3%. Moreover, in [6], the insulin secretion stimulation is 0.2% (inactive). In addition, the viability decrease in assay [7] is -14.9% (inactive). The tube area decrease in [8] is 9.2% (inactive). Further, the GLP1 secretion stimulation in [9] was 0.4% (inactive). Moreover, the inhibition of viability in [10] was 6.7% (inactive). Further, the viability decrease (inhibition) in [11] was -1.5% (inactive); in [12] it was -16.9% (inactive). Further, the red/green cell ratio (normalised) in [14] was 1.27 (inactive). Further, the values for the normalised cell number in [14] (setting [19]) and in assay [14] (setting [20]) were 1.02 and 1.3, respectively. For the same molecule, the z-score is 0.349 (inactive) in assay [15] (setting [21]) and 0.213 in [15] (setting [22]). Further, the remaining NAD in assay [16] was 10 nM (inactive). Further, the luciferase signal in assay [17] is 48 AU (inactive). In addition, the log fold change Tl+ flux in the assay with F380Y was 0.0202 (inactive).
